Out of some 310,000 compounds screened, about 14,000 (4.5%) showed an effect of 50% or more. The effect is printed as a negative number. Only a selection was taken, and strong results are over-represented in it overall.
target: human ether-à-go-go-related gene (hERG) potassium channel (human, UniProt Q12809); experiment: primary screen, population patch clamp on CHO cells stably expressing hERG; higher = less effect of the substance
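Further: peak tail current of the secondary pulse compared with the same well before compound.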

Sequence of human ether-à-go-go-related gene (hERG) potassium channel (Q12809 whole entry, looked up): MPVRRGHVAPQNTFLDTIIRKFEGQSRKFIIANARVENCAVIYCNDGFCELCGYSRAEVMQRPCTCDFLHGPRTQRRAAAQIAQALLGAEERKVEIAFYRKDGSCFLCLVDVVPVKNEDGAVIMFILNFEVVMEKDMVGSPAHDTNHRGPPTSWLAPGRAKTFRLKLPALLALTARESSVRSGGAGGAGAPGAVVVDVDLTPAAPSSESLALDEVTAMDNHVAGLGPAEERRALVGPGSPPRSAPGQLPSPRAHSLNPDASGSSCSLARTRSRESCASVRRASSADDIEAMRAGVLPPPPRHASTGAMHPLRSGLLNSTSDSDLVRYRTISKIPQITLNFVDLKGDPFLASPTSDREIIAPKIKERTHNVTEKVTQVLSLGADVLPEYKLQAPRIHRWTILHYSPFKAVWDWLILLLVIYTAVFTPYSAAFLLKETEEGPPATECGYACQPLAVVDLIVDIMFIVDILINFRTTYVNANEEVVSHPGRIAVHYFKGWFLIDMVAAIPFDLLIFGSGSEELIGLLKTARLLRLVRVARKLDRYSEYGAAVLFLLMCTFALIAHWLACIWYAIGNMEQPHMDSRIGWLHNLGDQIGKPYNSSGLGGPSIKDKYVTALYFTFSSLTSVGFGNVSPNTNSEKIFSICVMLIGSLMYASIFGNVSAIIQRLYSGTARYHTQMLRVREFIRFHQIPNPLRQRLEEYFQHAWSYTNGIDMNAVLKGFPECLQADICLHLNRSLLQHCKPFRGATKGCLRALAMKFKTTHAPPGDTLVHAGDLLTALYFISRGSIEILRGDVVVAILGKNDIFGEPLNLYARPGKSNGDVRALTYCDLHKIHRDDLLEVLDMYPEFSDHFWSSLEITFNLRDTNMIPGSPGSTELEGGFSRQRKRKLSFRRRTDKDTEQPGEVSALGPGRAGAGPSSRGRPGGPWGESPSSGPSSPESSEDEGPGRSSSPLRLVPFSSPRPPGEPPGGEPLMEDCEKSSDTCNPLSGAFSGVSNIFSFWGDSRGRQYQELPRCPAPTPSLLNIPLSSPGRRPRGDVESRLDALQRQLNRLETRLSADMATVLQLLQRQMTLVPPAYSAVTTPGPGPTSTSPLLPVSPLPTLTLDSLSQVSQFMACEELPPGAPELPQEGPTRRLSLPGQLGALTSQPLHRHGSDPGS

SMILES | hERG current change (%, negative = inhibition) at 10uM [%]
O=c1[nH]c(/C=C/c2ccc3c(c2)OCO3)c([N+](=O)[O-])c(=O)[nH]1 | 45.8
CC(C)(C)c1ccc(CS(=O)CC(O)CO)cc1 (stereo not drawn) | 19.3
C/C(=C\c1ccccc1)C(=O)NCCCn1ccnc1 | -10.1
CS(=O)(=O)N(CC(=O)N1CCN(c2ccccc2)CC1)c1cccc(Br)c1 | -19.2
OCC1(Cc2ccc(Cl)cc2)CCN(Cc2ccc3nsnc3c2)CC1 | -61.5
O=C(CCN1C(=O)/C(=C/C=C/c2ccccc2)SC1=S)Nc1nc2ccccc2s1 | 18.3
Cc1ccc(S(=O)(=O)N(C)c2ccc(OC(=O)CN3C(=O)NC4(CCCC4)C3=O)cc2)cc1 | -14.4
Cl.O=S(=O)(c1ccc2ccccc2c1)N(CC(O)CN1CCOCC1)c1ccccc1 (stereo not drawn) | -47.9
CCOc1ccc(NC(=O)c2cc([N+](=O)[O-])ccc2N2CCOCC2)cc1 | -55.5
Cc1cc(C)c2c(=O)[nH]n(C(C)C)c2n1 | 7.27
CCCCOc1ccc(C(=O)NCC(=O)N2CCN(Cc3ccc4c(c3)OCO4)CC2)cc1 | -42.4
CS(=O)(=O)N1CCN(c2ccccc2NC(=O)c2cc3ccccc3o2)CC1 | 7.78
CCNc1nc(NCC)nc(Oc2ccc(C(=O)OC)cc2)n1 | -5.78
COc1ccc(C(C#N)C2(C)OCCO2)cc1OC (stereo not drawn) | -4.08
CSCCC(=O)N1CCCC(CNC(=O)c2ccc(-c3ccccc3)cc2)C1 (stereo not drawn) | -73.2
COc1ccccc1CN1CCN(S(=O)(=O)c2ccc(C)cc2)CC1 | -19
Cc1ccc2[nH]c3c(c2c1)CN(C(=O)CN(C)CC1OCCO1)CC3 | 12.7
O=C(C[n+]1cc(-c2ccccc2)n2c1CCC2)Nc1nc(-c2ccc(F)cc2)cs1.[Cl-] | -20.3
Cc1cccc2sc(N(CCCN(C)C)C(=O)c3ccc(Cl)s3)nc12.Cl | -69.7
Cc1ccc(CCNC(=O)C2CC(c3ccccc3[N+](=O)[O-])=NO2)cc1 (stereo not drawn) | -20.7
Cc1ccsc1CNn1cnnc1SCc1ccc(Cl)cc1 | 13

SMILES | hERG current change (%, negative = inhibition) at 10uM [%]
COCCCn1c(SCC(=O)Nc2cccc(C(=O)OC)c2)nnc1-c1ccncc1 | -15.8
CCc1ccc(NC(=O)CCNS(=O)(=O)c2cccc3nsnc23)cc1 | -14.9
O=C(NC(=S)Nc1cccc(Cl)c1N1CCCCC1)c1cccs1 | 22.7
COc1ccc(S(=O)(=O)N(CC(=O)NC2CC2)c2ccc(C)cc2)cc1 | -0.125
CCCCCCOC(=O)c1ccc(NC(=O)c2cc(OC)c(OC)c(OC)c2Br)cc1 | 5.84
O=C(Nc1ccnn1C1CCN(Cc2ccc3nonc3c2)CC1)c1cccc(F)c1 | -37.4
COc1ccc(/C=C(\NC(=O)c2ccc(Cl)cc2)C(=O)NCCCn2ccnc2)cc1OC | 13.9
CCOC(=O)N1CCC(N2Cc3cccc(C(=O)Nc4ccc(F)cc4)c3C2=O)CC1 | -55.3
CC1CCCC(C(=O)O)N1C(=O)CCSC(=O)c1ccccc1 (stereo not drawn) | -0.246
CCOCc1c(C(=O)N2CCN(Cc3ccc(Br)s3)CC2)oc2ccccc12 | -30.9
OCC1(Cc2ccc(F)cc2F)CCCN(Cc2ccc(Cl)cc2)C1 (stereo not drawn) | -74.6
OCCC1CN(Cc2ccc3nsnc3c2)CCN1CCc1ccccc1 (stereo not drawn) | -82.2
Cc1cccc2sc(N(CCN(C)C)C(=O)c3cc(Cl)sc3Cl)nc12.Cl | -22.7
Cc1ccc(NC(=O)c2sc(N)nc2-c2ccc([N+](=O)[O-])cc2)cc1C | 8.18
O=C(NCCc1ccc(Cl)cc1)C(=O)c1c[nH]c2ccccc12 | -10.8
CC(CN1C(C)CCCC1C)OC(=O)c1cccc(F)c1.Cl (stereo not drawn) | -13
Cc1cc(OCCN2CCCC2)ccc1C(C)C | -22.5
Cc1ccccc1S(=O)(=O)N1CC(C(=O)O)=CC[C@H]1c1ccc(Cl)cc1 | 15.8
Cc1ccc(S(=O)(=O)N2CCCC(C(=O)NC3CCCC3)C2)cc1Cl (stereo not drawn) | 17.8
CC1CCCC(NC(=O)c2cccc(N3CCCC3=O)c2)C1C (stereo not drawn) | -13.5
CC1(C)Oc2ccc(C(=O)N3CCOCC3)cc2N(CC(=O)N2CCOCC2)C1=O | 18.7
